# This is one part of the list. Results filed as inconclusive are left out. A number with no mark means an inactive call. Calls follow the shape of the dose curve; as a rule, active = well fitted curve in the direction sought with a large enough effect; inconclusive = small, poorly fitted or top-dose-only effect, or another doubt; inactive = no such curve, though single readings can be large or run the other way.
# Experiment: qHTS for Inhibitors of Glutaminase (GLS): Hit Confirmation in HRP Counterscreen
# Settings: HRP/glutamate oxidase coupled Amplex Red fluorescence counterscreen; series mostly up to 46.1 µM; activity change, negative = inhibition: at the top concentration
# From the text: Glutaminase (GLS) catalyzes the hydrolysis of glutamine into glutamate and ammonia. It plays a critical role in glutaminolysis, which is an important energy source for proliferating cells. It was shown that c-Myc, an oncogenic transcription factor known to regulate microRNAs and to stimulate cell proliferation, increases glutamine metabolism by stimulating the expression of GLS via direct suppression of miR23a and miR23b. […] GLS is also thought to play a pathogenic role on HAD using a human HIV-1 infected macrophage system. […] GLS inhibition limits glutamate release and provides neuroprotection against HIV-1 infected macrophages. […] The overall goal of this project is to identify small molecule inhibitors of GLS through quantitative high throughput screening (qHTS) of the MLSMR. A validated potent and selective inhibitor can be used as a tool molecule to further study the pharmacology of its target as well as explore its potential therapeutic application in cancer and inflammatory neurological disorders, such as HIV1-associated dementia (HAD) and multiple sclerosis. […]
# 3 uL of buffer are dispensed into black 1536-well plates and then 23 nL of compounds are transferred into the wells using a pin tool. […] The plate is quickly centrifuged before an initial read on the ViewLux is obtained. After a 30 min incubation at RT the plate is once again read on the ViewLux.
row,SMILES,"activity change, negative = inhibition [%]"
1,CCN1C(=O)c2cccc3c(S(=O)(=O)Nc4ccccc4O)ccc1c23,-2.22
2,COc1cc(OC)c(S(=O)(=O)Nc2ccccc2C(=O)O)cc1S(=O)(=O)Nc1ccccc1C(=O)O,-3.19

# From PubChem BioAssay AID624262 (National Center for Advancing Translational Sciences (NCATS), 2012)
